In ChEMBL document CHEMBL1961873, “Compounds: GSK PKIS; Assays: Nanosyn kinase panel” (2012):
Values joined by “and” are separate entries in the source; they are usually repeats but may differ in a detail not shown here. Equal entries are not always repeated.

Target: T1, MAP/microtubule affinity-regulating kinase 4 (Homo sapiens) (UniProt Q96L34);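 also: reported value is a mean MARK4 inhibition at 1 µM, taken from the GSK PKIS screening set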
T1 sequence (whole entry): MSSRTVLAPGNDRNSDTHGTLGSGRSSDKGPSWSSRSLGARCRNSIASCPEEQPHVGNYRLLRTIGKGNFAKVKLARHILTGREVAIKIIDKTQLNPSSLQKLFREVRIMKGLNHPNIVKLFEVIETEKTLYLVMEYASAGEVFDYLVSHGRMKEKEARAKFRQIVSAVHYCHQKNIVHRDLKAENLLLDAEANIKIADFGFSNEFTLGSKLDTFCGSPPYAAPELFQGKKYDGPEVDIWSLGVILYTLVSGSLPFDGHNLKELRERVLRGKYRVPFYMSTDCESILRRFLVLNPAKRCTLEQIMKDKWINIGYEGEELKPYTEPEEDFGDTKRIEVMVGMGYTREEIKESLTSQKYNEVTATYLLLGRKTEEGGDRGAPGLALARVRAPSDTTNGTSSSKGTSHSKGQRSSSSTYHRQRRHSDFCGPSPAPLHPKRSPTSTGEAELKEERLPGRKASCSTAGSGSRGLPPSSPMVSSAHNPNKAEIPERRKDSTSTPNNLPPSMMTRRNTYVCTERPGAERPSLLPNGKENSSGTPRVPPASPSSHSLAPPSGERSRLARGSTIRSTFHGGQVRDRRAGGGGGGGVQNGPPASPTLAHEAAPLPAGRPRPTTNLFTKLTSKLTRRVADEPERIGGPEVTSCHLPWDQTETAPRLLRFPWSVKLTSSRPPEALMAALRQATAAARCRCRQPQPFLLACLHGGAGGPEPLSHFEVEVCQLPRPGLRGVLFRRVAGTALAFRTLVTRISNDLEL
Conditions: at 1 µM

SMILES | inhibition
Fc1ccc(Nc2nccc(-c3c(-c4ccc(C(F)(F)F)cc4)nn4ncccc34)n2)cc1F | 2.56%
NS(=O)(=O)c1ccc(N/N=C2\C(=O)Nc3cccc(CCc4ccncc4)c32)cc1 | 4.28%
CCS(=O)(=O)c1ccc(OC)c(Nc2ncc(-c3cccc(F)c3)o2)c1 | 2.65%
COc1ccc(-c2nn3ncccc3c2-c2ccnc(Nc3ccc(F)c(F)c3)n2)cc1 | 1.84%
COc1cc(N2CCN(C(C)C)CC2)ccc1Nc1nc(Nc2cccc3ncccc23)c2cc[nH]c2n1 | 1.44%
N#Cc1ccc2c(-c3ccnc(NC4CC4)n3)c(-c3ccc(F)cc3)nn2c1 | 0.11%
CNC(=O)c1cncc(/C=C/c2ccccc2C)c1 | 3.49%
CS(=O)(=O)Nc1ccc(-c2ccc3c(NC(=O)C4CC4)n[nH]c3c2)cc1 | 2.82%
CS(=O)(=O)Nc1ccc(-c2cc(-c3ccccc3)cc(C(N)=O)c2N)cc1 | 0.98%
Cc1ccc(-c2cc3c(NC(=O)C4CC4)ncnc3o2)cc1 | 3.33%
c1ccc(-c2n[nH]cc2-c2ccnc(-c3ccc(OCCn4ccnc4)cc3)c2)nc1 | 3.83%
CCN1CCC(C(=O)Nc2n[nH]c3nnc(-c4cccc(F)c4F)cc23)CC1 | 2.52%
COC(=O)Nc1nc2ccc(Oc3ccc(NC(=O)Nc4cc(C(F)(F)F)ccc4F)cc3)cc2s1 | 0.37%
Cc1cc(O)cc(C)c1/C=C/c1cncc(C(N)=O)c1 | 1.6%
Fc1cccc(COc2ccc(Nc3ncncc3C#Cc3ccccc3)cc2Cl)c1 | 1.07%
COc1cc(N2CCN(C(C)C)CC2)ccc1Nc1nc(Nc2cccc(F)c2C(=O)O)c2cc[nH]c2n1 | 5.09%

SMILES | inhibition
COc1ccccc1-c1cc(/C=C2\C(=O)Nc3ncc(Br)cc32)cc(Br)c1O | 5.18%
Nc1nccc(-c2c(-c3ccc(F)cc3)ncn2C2CCNCC2)n1 | 0.67% and 0.98%
CN1CCC(C(=O)Nc2n[nH]c3nc(-c4ccc(O)cc4)c(Br)cc23)CC1 | 4.18% and 0.65%
NS(=O)(=O)c1cccc(N/C=C2\C(=O)Nc3ccccc32)c1 | 15.5%
CS(=O)(=O)CCNCc1ccc(-c2ccc3ncnc(Nc4ccc(OCc5cccc(C(F)(F)F)c5)cc4)c3c2)o1 | 2.54%
Cc1cc(O)cc(C)c1/C=C/c1cncc(C(=O)OC(C)(C)C)c1 | 0.19%
CC1=C(C(=O)Nc2ccc3[nH]nc(C)c3c2)C(c2ccc(C(F)(F)F)cc2)CC(=O)N1 (configuration not stated) | 3.18%
Cn1c(-c2nonc2N)nc2cnccc21 | 3.94%
O=C(O[C@H]1CN[C@H](C#Cc2cc3ncnc(Nc4ccc(OCc5cccc(F)c5)c(Cl)c4)c3s2)C1)N1CCOCC1 | 0.94%
CCS(=O)(=O)c1ccc(OC)c(Nc2ncc(-c3cccc(C(C)=O)c3)o2)c1 | 1.52%
Cc1c2ccc(N(C)c3ccnc(Nc4cccc(S(N)(=O)=O)c4)n3)cc2nn1C | 5.35%
COc1cc(Nc2ncc(-c3ccccc3)o2)cc(OC)c1 | 3.56%
CNC(=O)c1ncccc1Nc1nc(Nc2cc3c(cc2OC)CCCN3C(=O)CN(C)C)nc2[nH]ccc12 | 4.01%
CN(c1ccc(NC(=O)NCCN2CCOCC2)cc1)c1ccnc(Nc2ccc(CS(C)(=O)=O)cc2)n1 | 5.47%
c1cnn2ncc(-c3ccnc(NCCCN4CCOCC4)n3)c2c1 | 2.05%

Target: Maternal embryonic leucine zipper kinase (Homo sapiens) (UniProt Q14680);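 also: reported figure is the mean percent inhibition of MELK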
Conditions: at 0.1 µM

Maternal embryonic leucine zipper kinase (Homo sapiens), sequence (Q14680 whole entry, looked up): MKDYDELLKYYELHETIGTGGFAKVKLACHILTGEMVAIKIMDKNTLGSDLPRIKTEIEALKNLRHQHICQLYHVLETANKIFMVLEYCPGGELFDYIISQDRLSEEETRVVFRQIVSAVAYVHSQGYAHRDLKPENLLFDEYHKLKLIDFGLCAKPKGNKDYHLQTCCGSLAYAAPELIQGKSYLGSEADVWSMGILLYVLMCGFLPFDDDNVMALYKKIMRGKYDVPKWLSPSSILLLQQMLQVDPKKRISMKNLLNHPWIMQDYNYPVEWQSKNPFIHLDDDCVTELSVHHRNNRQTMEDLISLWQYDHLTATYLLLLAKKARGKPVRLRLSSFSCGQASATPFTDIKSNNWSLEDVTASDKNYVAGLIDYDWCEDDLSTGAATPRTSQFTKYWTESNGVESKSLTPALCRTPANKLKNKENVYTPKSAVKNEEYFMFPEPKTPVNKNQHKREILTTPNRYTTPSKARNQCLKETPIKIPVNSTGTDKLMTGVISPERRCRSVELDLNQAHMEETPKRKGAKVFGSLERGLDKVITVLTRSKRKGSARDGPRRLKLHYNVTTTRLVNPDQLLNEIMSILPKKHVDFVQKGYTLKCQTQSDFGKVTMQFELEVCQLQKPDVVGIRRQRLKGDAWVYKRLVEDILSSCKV

SMILES | inhibition
Fc1ccc(Nc2nccc(-c3c(-c4ccc(C(F)(F)F)cc4)nn4ncccc34)n2)cc1F | 1.38%
NS(=O)(=O)c1ccc(N/N=C2\C(=O)Nc3cccc(CCc4ccncc4)c32)cc1 | 4.76%
CCS(=O)(=O)c1ccc(OC)c(Nc2ncc(-c3cccc(F)c3)o2)c1 | 7%
COc1ccc(-c2nn3ncccc3c2-c2ccnc(Nc3ccc(F)c(F)c3)n2)cc1 | 3.07%
COc1cc(N2CCN(C(C)C)CC2)ccc1Nc1nc(Nc2cccc3ncccc23)c2cc[nH]c2n1 | -0.58%
N#Cc1ccc2c(-c3ccnc(NC4CC4)n3)c(-c3ccc(F)cc3)nn2c1 | -0.07%
CNC(=O)c1cncc(/C=C/c2ccccc2C)c1 | 1.3%
CS(=O)(=O)Nc1ccc(-c2ccc3c(NC(=O)C4CC4)n[nH]c3c2)cc1 | 2.17%
CS(=O)(=O)Nc1ccc(-c2cc(-c3ccccc3)cc(C(N)=O)c2N)cc1 | 3.07%
Cc1ccc(-c2cc3c(NC(=O)C4CC4)ncnc3o2)cc1 | 2.47%
c1ccc(-c2n[nH]cc2-c2ccnc(-c3ccc(OCCn4ccnc4)cc3)c2)nc1 | 2.12%
CCN1CCC(C(=O)Nc2n[nH]c3nnc(-c4cccc(F)c4F)cc23)CC1 | -1.02%
COC(=O)Nc1nc2ccc(Oc3ccc(NC(=O)Nc4cc(C(F)(F)F)ccc4F)cc3)cc2s1 | 1.63%
Cc1cc(O)cc(C)c1/C=C/c1cncc(C(N)=O)c1 | 3.07%
Fc1cccc(COc2ccc(Nc3ncncc3C#Cc3ccccc3)cc2Cl)c1 | 3.34%
COc1cc(N2CCN(C(C)C)CC2)ccc1Nc1nc(Nc2cccc(F)c2C(=O)O)c2cc[nH]c2n1 | 2.86%

SMILES | inhibition
COc1ccccc1-c1cc(/C=C2\C(=O)Nc3ncc(Br)cc32)cc(Br)c1O | 4.33%
Nc1nccc(-c2c(-c3ccc(F)cc3)ncn2C2CCNCC2)n1 | -3.33% and -1.76%
CN1CCC(C(=O)Nc2n[nH]c3nc(-c4ccc(O)cc4)c(Br)cc23)CC1 | 3.6% and 2.34%
NS(=O)(=O)c1cccc(N/C=C2\C(=O)Nc3ccccc32)c1 | 5.46%
CS(=O)(=O)CCNCc1ccc(-c2ccc3ncnc(Nc4ccc(OCc5cccc(C(F)(F)F)c5)cc4)c3c2)o1 | 3.5%
Cc1cc(O)cc(C)c1/C=C/c1cncc(C(=O)OC(C)(C)C)c1 | 3.07%
CC1=C(C(=O)Nc2ccc3[nH]nc(C)c3c2)C(c2ccc(C(F)(F)F)cc2)CC(=O)N1 (configuration not stated) | 3.65%
Cn1c(-c2nonc2N)nc2cnccc21 | 7.95%
O=C(O[C@H]1CN[C@H](C#Cc2cc3ncnc(Nc4ccc(OCc5cccc(F)c5)c(Cl)c4)c3s2)C1)N1CCOCC1 | 3.76%
CCS(=O)(=O)c1ccc(OC)c(Nc2ncc(-c3cccc(C(C)=O)c3)o2)c1 | 2.17%
Cc1c2ccc(N(C)c3ccnc(Nc4cccc(S(N)(=O)=O)c4)n3)cc2nn1C | 3.62%
COc1cc(Nc2ncc(-c3ccccc3)o2)cc(OC)c1 | 4.58%
CNC(=O)c1ncccc1Nc1nc(Nc2cc3c(cc2OC)CCCN3C(=O)CN(C)C)nc2[nH]ccc12 | 3.77%
CN(c1ccc(NC(=O)NCCN2CCOCC2)cc1)c1ccnc(Nc2ccc(CS(C)(=O)=O)cc2)n1 | 2.36%
c1cnn2ncc(-c3ccnc(NCCCN4CCOCC4)n3)c2c1 | 4.35%
